From PubChem BioAssay (NCATS)
Results filed as inconclusive are left out. Activity calls are given as the source filed them. Calls come from the whole dose curve; as a rule, active = well fitted cell-killing curve with a large enough effect; inconclusive = small, poorly fitted or top-dose-only effect, or effect the other way; inactive = no such curve, though single readings can be large or run the other way.

Experiment: Quantitative High-Throughput drug screen in 47 multiple myeloma cell lines against the NCATS MIPE library collection: U266_ATCC cell viability assay (AID 1919864); note: nearly all actives have a fitted effect of over 35% in size
Settings: U266 myeloma viability, CellTiter-Glo ATP luminescence, 48 h; series mostly up to 45.8 µM
Method in brief: (§1)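 Readout: median RLU from CellTiter-Glo after 5 min at room temperature. Preceding step was 48 h drug treatment of 500 cells/well at 37 °C, 5% CO2, with DMSO-only and media-only control wells.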
Potency is the fitted concentration of half-maximal effect.

| SMILES | Potency |
| --- | --- |
| Cn1cnc2c1c(=O)[nH]c(=O)n2C | 23.5 µM (active) |
| CN1C(C(=O)Nc2ccccn2)=C(O)c2ccccc2S1(=O)=O | inactive |
| CC(C(=O)O)c1cccc(C(=O)c2ccccc2)c1 (centres undefined) | inactive |
| CN(Cc1cnc2nc(N)nc(N)c2n1)c1ccc(C(=O)N[C@@H](CCC(=O)O)C(=O)O)cc1 | 0.148 µM (active) |
| O=C1N(c2ccccc2)c2ccccc2C1(Cc1ccncc1)Cc1ccncc1 | inactive |

Experiment: Quantitative High-Throughput drug screen in 47 multiple myeloma cell lines against the NCATS MIPE library collection: XG6_PLB cell viability assay (AID 1919865); note: nearly all actives have a fitted effect of over 40% in size
Settings: XG6 myeloma viability, CellTiter-Glo ATP luminescence, 48 h; series mostly up to 45.8 µM
Method in brief: as §1

| SMILES | Potency |
| --- | --- |
| Cn1c(=O)c2[nH]cnc2n(C)c1=O | 26.4 µM (active) |
| CC[C@@]1(O)C(=O)OCc2c1cc1n(c2=O)Cc2cc3c(CN(C)C)c(O)ccc3nc2-1 | 0.0132 µM (active) |
| O=c1[nH]cc(F)c(=O)[nH]1 | 4.69 µM (active) |
| NCCS(=O)(=O)O | inactive |
| CC#C[C@]1(O)CC[C@H]2[C@@H]3CCC4=CC(=O)CCC4=C3[C@@H](c3ccc(N(C)C)cc3)C[C@@]21C | 0.264 µM (active) |
| CC[N+](CC)(CC)CCOc1cccc(OCC[N+](CC)(CC)CC)c1OCC[N+](CC)(CC)CC | inactive |
| Cc1ccccc1N1C(=O)c2cc(S(N)(=O)=O)c(Cl)cc2NC1C (centres undefined) | inactive |
| CS(=O)(=O)CCNCc1ccc(-c2ccc3ncnc(Nc4ccc(OCc5cccc(F)c5)c(Cl)c4)c3c2)o1 | 0.001 µM (active) |
| COc1ccc2c(c1)c(CC(=O)O)c(C)n2C(=O)c1ccc(Cl)cc1 | 18.7 µM (active) |
| NC(=O)NO | 2.35 µM (active) |
| CNCCCC12CCC(c3ccccc31)c1ccccc12 | 18.7 µM (active) |
| COc1cc2nc(N3CCN(C(=O)c4ccco4)CC3)nc(N)c2cc1OC | 7.43 µM (active) |
| COc1ccccc1OCC(O)CN1CCN(CC(=O)Nc2c(C)cccc2C)CC1 (centres undefined) | inactive |
| O=C1c2c(O)ccc(O)c2C(=O)c2c(NCCNCCO)ccc(NCCNCCO)c21 | 0.118 µM (active) |
| CCOC(=O)Nc1ccc(NCc2ccc(F)cc2)nc1N | 14.8 µM (active) |
| Nc1nc2c(ncn2COC(CO)CO)c(=O)[nH]1 | 20.9 µM (active) |
| CN(C)C(=O)C(CCN1CCC(O)(c2ccc(Cl)cc2)CC1)(c1ccccc1)c1ccccc1 | 20.9 µM (active) |
| CCCCc1oc2ccccc2c1C(=O)c1cc(I)c(OCCN(CC)CC)c(I)c1 | 13.2 µM (active) |
| Nc1ccn([C@H]2CC[C@@H](CO)O2)c(=O)n1 | 10.5 µM (active) |
| CC(C)NCC(O)c1ccc(O)c(O)c1 (centres undefined) | 0.743 µM (active) |
| CN(C)CCCN1c2ccccc2CCc2ccc(Cl)cc21 | 0.372 µM (active) |
| NC12CC3CC(CC(C3)C1)C2 | 2.96 µM (active) |
| CN(CCOc1ccc(NS(C)(=O)=O)cc1)CCc1ccc(NS(C)(=O)=O)cc1 | 13.2 µM (active) |
| Cc1cn([C@H]2C=C[C@@H](CO)O2)c(=O)[nH]c1=O | 3.82 µM (active) |
| CCN1CCCC1CNC(=O)c1cc(S(=O)(=O)CC)c(N)cc1OC (centres undefined) | inactive |
| Cn1cnc2c1c(=O)[nH]c(=O)n2C | 16.6 µM (active) |
| CN1C(C(=O)Nc2ccccn2)=C(O)c2ccccc2S1(=O)=O | inactive |
| CC(C(=O)O)c1cccc(C(=O)c2ccccc2)c1 (centres undefined) | 13.2 µM (active) |
| CN(Cc1cnc2nc(N)nc(N)c2n1)c1ccc(C(=O)N[C@@H](CCC(=O)O)C(=O)O)cc1 | 0.0469 µM (active) |
